The record followed here is PubChem BioAssay (Tox21).

Inconclusive results are not listed. Where a call stands in place of a potency, no number is given. Values without a mark were called inactive. Calls of active or inactive are those of the source. Calls follow the shape of the dose curve; as a rule, active = well fitted cell-killing curve with a large enough effect in the repeat runs; inconclusive = weak or mixed curves, or effect the other way; inactive = flat fitted curve, though single readings scatter.

The nature of this assay: qHTS RealTime-Glo MT Cell Viability Assay in HEK293 cells - 0 hour (AID 1224880). Also: top concentration of the series differs between compounds; nearly all actives have a fitted effect of over 45% in size. As to conditions: RealTime-Glo luminescence; series mostly up to 76.8 µM. The source says: U.S. Tox21 Program National Center for Advancing Translational Sciences [NCATS] NIH Chemical Genomics Center [NCGC] U.S. Environmental Protection Agency [EPA] National Institutes of Environmental Health Sciences [NIEHS] National Toxicology Program [NTP] U.S. Food and Drug Administration [FDA] Tox21 Assay Overview: Measure of cell viability is critical in the cell-base assay. Analysis of cell viability is necessary for the characterization of cell responses to cytotoxic drugs and environmental stress. A RealTime-Glo MT Cell Viability Assay to monitor cell viability in real time of continues cell culture during 40 hours of compound treatment was used to screen Tox21 10K library compounds in Hek293 cells. The RealTime-Glo MT Cell Viability Assay is a nonlytic, homogeneous, bioluminescent method to measure cell viability in real time using a simple, plate-based method. The assay involves adding NanoLuc luciferase and a cell-permeant prosubstrate to cells in culture. Viable cells reduce the proprietary prosubstrate to generate a substrate for NanoLuc luciferase. This substrate diffuses from cells into the surrounding culture medium, where it is rapidly used by the NanoLuc Enzyme to produce a luminescent signal. The signal correlates with the number of viable cells, making the assay well suited for cytotoxicity studies.
Tox21 Assay Protocol Summary: The mixture of Hek293 cell suspension and reagents were dispensed at 600cells/6 ul/well in 1536-well tissue culture treated black solid bottom plates using a Multidrop dispenser. After the assay plates were incubated at a 37 C/5% CO2 incubator for 5 hours, 23 nL of compounds dissolved in DMSO, positive and negative controls was transferred to the assay plate by a pintool work station. The plates were incubated at 37 C for 40 hours. The luminescence intensity were measured at 0h, 8h, 16h, 24h, 32h and 40h time points using ViewLux plate reader during compound treatment.
In general terms: qHTS replaces the single test concentration by a dilution series.
As for `CN1CCN(c2ccccc2/C=C2\SCCN(c3ccc(Cl)c(Cl)c3)C2=O)CC1`, the Potency result is “inactive”. For the compound `Oc1ccc2c(c1)CCC2`, the Potency entry is “inactive”. The same measure, in the same setting: the entry for `CS(=O)(=O)c1ccc([C@@H](CC2CCCC2)C(=O)Nc2cnccn2)cc1Cl` is “inactive”.

As to `C/C(=C\c1ccc(C(=O)O)cc1)c1ccc2c(c1)C(C)(C)CCC2(C)C`, the Potency result was “inactive”.

As to `CCCCCCCCCCCC(=O)Cl`, the Potency entry was “inactive”.

With `COc1cc(OC)nc(NC(=O)NS(=O)(=O)Nc2ccccc2C(=O)N(C)C)n1`, the Potency result was “inactive”.

As to `N#Cc1nc(Cl)c(Cl)c(Cl)c1Cl`, the Potency result was “inactive”. Still for that read-out and setting: the entry for `CCCCC/C=C\C=C\C(=O)OCC` is “inactive”. Take `C=Cc1ccncc1`: the Potency entry is “inactive”. The same measure, in the same setting: the entry for `Clc1cccc(Cl)n1` is “inactive”; for `CC(Cc1ccc(O)c(O)c1)C(C)Cc1ccc(O)c(O)c1` (stereo not given) it is “inactive”. Still for that read-out and setting: the entry for `CC(=O)Nc1ccc(N=Nc2cc(C)ccc2O)cc1` is “inactive”. Same read-out and setting: the entry for `CC(C)(C)c1cc(CCC(=O)OCCSCCOC(=O)CCc2cc(C(C)(C)C)c(O)c(C(C)(C)C)c2)cc(C(C)(C)C)c1O` is “inactive”. On to `O=C(O)CN(CCCN(CC(=O)O)CC(=O)O)CC(=O)O`, for which the activity change, negative = cytotoxicity is -10.1% [at 15.8 µM].

Regarding `Cc1c(Cl)c(=O)oc2cc(O)ccc12`, the Potency entry was “inactive”. Still for that read-out and setting: the entry for `COc1c(Br)cc(Br)c(C)c1Br` is “inactive”; for `NCc1cccc(C2CCN(C(=O)c3ccc(C#Cc4ccccc4F)o3)CC2)c1` it is “inactive”. On the same count and under the same terms, the entry for `CCOC(=O)[C@H](C)O` is “inactive”. The same measure, in the same setting: the entry for `CCCCCc1ccc(O)cc1` is “inactive”; for `CO[Si](OC)(c1ccccc1)c1ccccc1` it is “inactive”; for `CC/C(=C(/c1ccc(O)cc1)c1ccc(OCCN(C)C)cc1)c1ccccc1` it is “inactive”. For the compound `C/C(=N\[Si](C)(C)C)O[Si](C)(C)C`, the Potency result was “inactive”. Consider `c1ccc2cc3c4ccccc4c4ccccc4c3cc2c1`, for which the Potency entry is “inactive”.

For `CCC(C)(C)c1ccc(CC(C)CN2C[C@@H](C)O[C@@H](C)C2)cc1` (stereo not given in full), the Potency entry was “inactive”.

Turning to `CCCCCCCCc1ccc(Nc2ccc(CCCCCCCC)cc2)cc1`, the Potency result was “inactive”.

Take `N#CCCOCCC#N`: the Potency result was “inactive”. Same read-out and setting: the entry for `ClC(c1ccccc1)(c1ccccc1)c1ccccc1` is “inactive”. Take `CCCCCCCCOC(=O)c1cc(O)c(O)c(O)c1`: the Potency result was “inactive”. Still for that read-out and setting: the entry for `C=CC(=O)O[C@H]1C[C@@H]2CC[C@@]1(C)C2(C)C` is “inactive”; for `Cc1cc(C)c(O)c(C(C)(C)C)c1` it is “inactive”. Take `CCCC(C)C=O` (stereo not given): the Potency result was “inactive”.

On to `CC(C)c1ccc2sc3ccccc3c(=O)c2c1`, for which the Potency result was “inactive”. The same measure, in the same setting: the entry for `C=C1C(CCl)(CCl)C2(Cl)C(Cl)C(Cl)C1(Cl)C2(Cl)Cl` (stereo not given) is “inactive”; for `O=C(c1ccccc1)c1ccc(Cl)cc1` it is “inactive”; for `CC(C=O)c1ccccc1` (stereo not given) it is “inactive”. Still for that read-out and setting: the entry for `Nc1ccc2c(S(=O)(=O)O)cccc2c1S(=O)(=O)O` is “inactive”; for `c1ccc(-c2nc3ccccc3[nH]2)cc1` it is “inactive”. As to `CC(C)=CCC[C@H](C)CC=O`, the Potency result was “inactive”. Same read-out and setting: the entry for `CCCCCCCCCCCCCCCCC(C(=O)O)C(O)(CC(=O)O)C(=O)O` (stereo not given) is “inactive”.

As for `COc1cc(C(C)C)ccc1C`, the activity change, negative = cytotoxicity is 6.56% [at 15.8 µM].
